In PubChem BioAssay (Tox21) one finds Potency data, which are given here for 18 compounds.

The nature of test [1]: A CellTox Green Cytotoxicity Assay to monitor cytotoxicity in HepG2 cells - 0 hour (AID 1224882). Also: nearly all actives have a fitted effect of over 35% in size. A digest of the protocol: (§1)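 HepG2, 600 cells/well premixed w/ CellTox Green; 5 h settle, 37 C/5% CO2; pintool cpd add (DMSO); 37 C, 40 h; fluorescence read at 0, 8, 16, 24, 32, 40 h.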
The nature of test [2]: A CellTox Green Cytotoxicity Assay to monitor cytotoxicity in HepG2 cells - 32 hour (AID 1224883). Also: nearly all actives have a fitted effect of over 50% in size. Also: potency is read from the fitted curve at half-maximal effect. A digest of the protocol: as §1
Test [3] in a line: A CellTox Green Cytotoxicity Assay to monitor cytotoxicity in HEK293 cells - 8 hour (AID 1224884). Also: nearly all actives have a fitted effect of over 35% in size. In outline: (§2)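 Read-out: fluorescence of a cell-impermeant cyanine dye staining DNA of dead cells, proportional to cytotoxicity. HEK293, 600 cells/well with reagent, compound (23 nL DMSO) added after 5 h; reads at 0, 8, 16, 24, 32, 40 h.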
Test [4] is described as follows: qHTS RealTime-Glo MT Cell Viability Assay in HepG2 cells - 16 hour (AID 1224885). Also: nearly all actives have a fitted effect of over 50% in size. A digest of the protocol: (§3)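 Real-time, nonlytic viability: 600 HepG2 cells/well mixed with NanoLuc enzyme plus prosubstrate; 5 h settle, compound (DMSO) added by pintool; luminescence monitored over 40 h at 37 C.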
In general terms: Quantitative high-throughput screening tests each substance at several concentrations.

The nature of test [5]: qHTS RealTime-Glo MT Cell Viability Assay in HEK293 cells - 24 hour (AID 1224886). Also: nearly all actives have a fitted effect of over 50% in size. Also: potency is read from the fitted curve at half-maximal effect. In outline: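 Cells + reagent dispensed (600 cells/well, HEK293) → 5 h at 37 C/5% CO2 → 23 nL compound in DMSO pinned → 40 h at 37 C → luminescence read at 0, 8, 16, 24, 32, 40 h.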
Test [6] is described as follows: qHTS RealTime-Glo MT Cell Viability Assay in HEK293 cells - 8 hour (AID 1224887). Also: top concentration of the series differs between compounds; nearly all actives have a fitted effect of over 50% in size. A digest of the protocol: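 Luminescence readout at each listed time point; HEK293, 600 cells/well, RealTime-Glo MT reagent added with cells; compounds pinned (23 nL in DMSO) after 5 h at 37 C; continuous culture at 37 C.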
Test [7] is described as follows: A CellTox Green Cytotoxicity Assay to monitor cytotoxicity in HEK293 cells - 16 hour (AID 1224888). Also: nearly all actives have a fitted effect of over 35% in size. A digest of the protocol: as §2
A short description of test [8]: qHTS RealTime-Glo MT Cell Viability Assay in HepG2 cells - 0 hour (AID 1224889). Also: nearly all actives have a fitted effect of over 50% in size. In outline: as §3
Test [9] in a line: A CellTox Green Cytotoxicity Assay to monitor cytotoxicity in HepG2 cells - 8 hour (AID 1224890). Also: nearly all actives have a fitted effect of over 45% in size. A digest of the protocol:
as §1

A short description of test [10]: qHTS assay to identify small molecule antagonists of the estrogen receptor alpha (ER-alpha) signaling pathway using the BG1 cell line in the presence of 0.1 nM 17-beta-estradiol - cell viability counter screen (AID 1259241). Also: nearly all actives have a fitted effect of over 40% in size. A digest of the protocol:
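Cytotoxicity counter-screen: live-cell protease activity measured by fluorescence (30 min reagent step) in the same wells. Cells were VM7Luc4E2 with endogenous ER-alpha and ERE-driven luciferase, treated 22 hr at 37C alongside 0.1 nM 17beta-estradiol final.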

Where “and” joins values, the source holds several entries; their conditions need not be identical. Equal entries are not always repeated. Inconclusive results are not listed. More than one record can exist for a structure, and the calls need not agree. Calls of active or inactive are those of the source. Calls follow the shape of the dose curve; as a rule, active = well fitted curve in the direction sought with a large enough effect in the repeat runs; inconclusive = weak or mixed curves; inactive = no such curve, though single readings can be large; an effect the other way counts as inactive or inconclusive.

On to `C[n+]1ccn(CCO)c1`, for which the Potency result in test [1], in test [2], in test [3], in [4], in test [5] and in test [6] was “inactive” in each case. Besides, the Potency entry in [7], in test [8] and in [9] was “inactive” each time.

Consider `COc1ccccc1[N+](=O)[O-]`, for which the Potency result in test [1], in test [2], in [3], in [4], in [5] and in test [6] was “inactive” in each case. Further, the Potency result in [7], in test [8] and in test [9] was “inactive” in each case.

Turning to `CC1=CC(=O)CC(C)(C)C1`, the Potency entry in test [1], in test [3], in test [4], in [5], in [6] and in [7] was “inactive” throughout. The Potency result in [8] and in [9] was “inactive” each time. Also, in test [2], the Potency is 25.3 µM (active) and inactive.

Consider `CC(=O)CC(=O)N(C)C`, for which the Potency result in test [1], in [2], in [3], in test [4], in test [5] and in test [6] was “inactive” each time. In addition, the Potency result in [7], in test [8] and in [9] was “inactive” throughout.

`COc1c2ccoc2cc2oc(=O)ccc12`: the Potency result in test [1], in [2], in test [3], in test [4], in test [5] and in test [6] was “inactive” each time. The Potency result in test [7], in [8] and in [9] was “inactive” throughout.

For `NC(=O)c1ncn([C@@H]2O[C@H](CO)[C@@H](O)[C@H]2O)n1`, the Potency result in test [1], in [2], in test [3], in test [4], in test [5] and in test [6] was “inactive” throughout. The Potency entry in test [7], in test [8], in test [9] and in test [10] was “inactive” throughout.

For the compound `CC/C=C(\C(=O)N[C@@H]1C(=O)N2C(C(=O)OCOC(=O)C(C)(C)C)=C(COC(N)=O)CS[C@H]12)c1csc(N)n1`, the Potency entry in [1], in test [2], in test [3], in test [4], in test [5] and in test [6] was “inactive” in each case. In addition, the Potency entry in test [7], in test [8], in test [9] and in test [10] was “inactive” throughout.

Consider `COC(=O)OC`, for which the Potency result in [1], in test [2], in test [3], in test [4], in test [5] and in [6] was “inactive” in each case. Further, the Potency entry in [7], in test [8] and in [9] was “inactive” throughout.

On to `CC(=O)OC/C=C(\C)CCC=C(C)C`, for which the Potency result in [1], in test [2], in [3], in test [4], in [5] and in test [6] was “inactive” in each case. For the same compound, the Potency entry in test [7], in test [8], in test [9] and in test [10] was “inactive” throughout.

Take `OC1CCCCC1`: the Potency result in test [1], in [2], in test [3], in test [4], in test [5] and in [6] was “inactive” in each case. The Potency entry in test [7], in [8], in [9] and in test [10] was “inactive” in each case.

Turning to `O=C1OC(=O)c2c(Cl)c(Cl)c(Cl)c(Cl)c21`, the Potency result in test [1], in test [2], in test [3], in test [4], in [5] and in [6] was “inactive” each time. Also, the Potency entry in [7], in [8] and in test [9] was “inactive” throughout.

Consider `COc1c(Cl)ccc(Cl)c1C(=O)O`, for which the Potency entry in test [1], in test [2], in [3], in test [4], in [5] and in test [6] was “inactive” throughout. The Potency result in test [7], in [8], in test [9] and in [10] was “inactive” in each case.

For the compound `NC(=O)NC(N)=O`, the Potency entry in [1], in test [2], in test [3], in [4], in [5] and in [6] was “inactive” each time. For the same compound, the Potency entry in test [7], in test [8] and in test [9] was “inactive” in each case.

With `O=C(c1ccccc1)c1ccc(O)c(O)c1O`, the Potency result in [1], in [2], in test [3], in [4], in test [5] and in test [6] was “inactive” in each case. Besides, the Potency entry in test [7], in test [8] and in test [9] was “inactive” each time.

With `CC(C)=CCC/C(C)=C/C=O`, the Potency result in test [1], in [2], in test [3], in [4], in test [5] and in [6] was “inactive” in each case. Also, the Potency result in test [7], in test [8] and in [9] was “inactive” each time.

In the case of `COc1ccc([C@@H]2CC(=O)c3c(O)cc(O[C@@H]4O[C@H](CO[C@@H]5O[C@@H](C)[C@H](O)[C@@H](O)[C@H]5O)[C@@H](O)[C@H](O)[C@H]4O)cc3O2)cc1OC`, the Potency result in test [1], in test [2], in test [3], in test [4], in test [5] and in test [6] was “inactive” throughout. Besides, the Potency entry in [7], in test [8], in [9] and in test [10] was “inactive” throughout.

As to `c1cnc2c(c1)ccc1cccnc12`, the Potency result in [1], in test [2], in [3], in test [4], in test [6] and in test [7] was “inactive” throughout. In addition, the Potency result in [8] and in test [9] was “inactive” in each case. For the same compound, the Potency in test [5] was 3.5 µM (active) and 8.71 µM (active) and 9.77 µM (active).

For the compound `CC(C)(CO)CO`, the Potency entry in test [1], in test [2], in test [3], in test [4], in [5] and in test [6] was “inactive” throughout. The Potency entry in [7], in [8] and in test [9] was “inactive” each time.
